The target of assay [1] is RAC-alpha serine/threonine-protein kinase (Homo sapiens) (UniProt P31749). Particulars: at 0.1 µM.
For assay [2] the target is unchanged. Particulars: at 1 µM.
For assay [3], the target named is RAC-beta serine/threonine-protein kinase (Homo sapiens) (UniProt P31751). Particulars: at 0.1 µM.
Assay [4] has the same target. Particulars: at 1 µM.
Assay [5] has as its target RAC-gamma serine/threonine-protein kinase (Homo sapiens) (UniProt Q9Y243). Particulars: at 0.1 µM.
Assay [6] shares this target. Particulars: at 1 µM.
The target in assay [7] is G protein-coupled receptor kinase 6 (Homo sapiens) (UniProt P43250). Particulars: at 0.1 µM.
The target is the same in assay [8]. Particulars: at 1 µM.
Assay [9] addresses T1, Rhodopsin kinase GRK7 (Homo sapiens) (UniProt Q8WTQ7).
T1 sequence (whole entry): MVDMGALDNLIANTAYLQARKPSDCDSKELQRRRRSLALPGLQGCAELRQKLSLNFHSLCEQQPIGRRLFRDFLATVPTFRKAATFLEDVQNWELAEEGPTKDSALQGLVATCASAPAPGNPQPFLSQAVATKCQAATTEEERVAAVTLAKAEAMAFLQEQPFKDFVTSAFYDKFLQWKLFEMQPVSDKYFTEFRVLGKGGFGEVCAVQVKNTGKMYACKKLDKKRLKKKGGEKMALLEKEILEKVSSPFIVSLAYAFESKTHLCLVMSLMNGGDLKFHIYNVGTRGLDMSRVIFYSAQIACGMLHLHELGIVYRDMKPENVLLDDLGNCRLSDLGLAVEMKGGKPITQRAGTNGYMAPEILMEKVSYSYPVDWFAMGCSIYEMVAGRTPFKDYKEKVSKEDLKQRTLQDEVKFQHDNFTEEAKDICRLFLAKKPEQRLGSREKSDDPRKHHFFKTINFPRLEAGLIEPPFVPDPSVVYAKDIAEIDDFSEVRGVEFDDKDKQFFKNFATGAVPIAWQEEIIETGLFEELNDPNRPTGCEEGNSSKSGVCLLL
Particulars: at 0.1 µM.

The target of assay [10] is T1, Rhodopsin kinase GRK7 (Homo sapiens). Particulars: at 1 µM.
Assay [11] deals with Serine/threonine-protein kinase MRCK alpha (Homo sapiens) (UniProt Q5VT25). Particulars: at 0.1 µM.
For assay [12] the target is unchanged. Particulars: at 1 µM.
For assay [13], the target named is Serine/threonine-protein kinase MRCK beta (Homo sapiens) (UniProt Q9Y5S2). Particulars: at 0.1 µM.
Assay [14] shares this target. Particulars: at 1 µM.
For assay [15], the target named is Ribosomal protein S6 kinase alpha-5 (Homo sapiens) (UniProt O75582). Particulars: at 0.1 µM.
Assay [16] has the same target. Particulars: at 1 µM.
Assay [17] addresses Ribosomal protein S6 kinase alpha-4 (Homo sapiens) (UniProt O75676). Particulars: at 0.1 µM.
Assay [18] shares this target. Particulars: at 1 µM.
For assay [19], the target named is Ribosomal protein S6 kinase beta-1 (Homo sapiens) (UniProt P23443). Particulars: at 0.1 µM.
The target is the same in assay [20]. Particulars: at 1 µM.

Serine/threonine-protein kinase MRCK alpha (Homo sapiens), sequence (Q5VT25 whole entry): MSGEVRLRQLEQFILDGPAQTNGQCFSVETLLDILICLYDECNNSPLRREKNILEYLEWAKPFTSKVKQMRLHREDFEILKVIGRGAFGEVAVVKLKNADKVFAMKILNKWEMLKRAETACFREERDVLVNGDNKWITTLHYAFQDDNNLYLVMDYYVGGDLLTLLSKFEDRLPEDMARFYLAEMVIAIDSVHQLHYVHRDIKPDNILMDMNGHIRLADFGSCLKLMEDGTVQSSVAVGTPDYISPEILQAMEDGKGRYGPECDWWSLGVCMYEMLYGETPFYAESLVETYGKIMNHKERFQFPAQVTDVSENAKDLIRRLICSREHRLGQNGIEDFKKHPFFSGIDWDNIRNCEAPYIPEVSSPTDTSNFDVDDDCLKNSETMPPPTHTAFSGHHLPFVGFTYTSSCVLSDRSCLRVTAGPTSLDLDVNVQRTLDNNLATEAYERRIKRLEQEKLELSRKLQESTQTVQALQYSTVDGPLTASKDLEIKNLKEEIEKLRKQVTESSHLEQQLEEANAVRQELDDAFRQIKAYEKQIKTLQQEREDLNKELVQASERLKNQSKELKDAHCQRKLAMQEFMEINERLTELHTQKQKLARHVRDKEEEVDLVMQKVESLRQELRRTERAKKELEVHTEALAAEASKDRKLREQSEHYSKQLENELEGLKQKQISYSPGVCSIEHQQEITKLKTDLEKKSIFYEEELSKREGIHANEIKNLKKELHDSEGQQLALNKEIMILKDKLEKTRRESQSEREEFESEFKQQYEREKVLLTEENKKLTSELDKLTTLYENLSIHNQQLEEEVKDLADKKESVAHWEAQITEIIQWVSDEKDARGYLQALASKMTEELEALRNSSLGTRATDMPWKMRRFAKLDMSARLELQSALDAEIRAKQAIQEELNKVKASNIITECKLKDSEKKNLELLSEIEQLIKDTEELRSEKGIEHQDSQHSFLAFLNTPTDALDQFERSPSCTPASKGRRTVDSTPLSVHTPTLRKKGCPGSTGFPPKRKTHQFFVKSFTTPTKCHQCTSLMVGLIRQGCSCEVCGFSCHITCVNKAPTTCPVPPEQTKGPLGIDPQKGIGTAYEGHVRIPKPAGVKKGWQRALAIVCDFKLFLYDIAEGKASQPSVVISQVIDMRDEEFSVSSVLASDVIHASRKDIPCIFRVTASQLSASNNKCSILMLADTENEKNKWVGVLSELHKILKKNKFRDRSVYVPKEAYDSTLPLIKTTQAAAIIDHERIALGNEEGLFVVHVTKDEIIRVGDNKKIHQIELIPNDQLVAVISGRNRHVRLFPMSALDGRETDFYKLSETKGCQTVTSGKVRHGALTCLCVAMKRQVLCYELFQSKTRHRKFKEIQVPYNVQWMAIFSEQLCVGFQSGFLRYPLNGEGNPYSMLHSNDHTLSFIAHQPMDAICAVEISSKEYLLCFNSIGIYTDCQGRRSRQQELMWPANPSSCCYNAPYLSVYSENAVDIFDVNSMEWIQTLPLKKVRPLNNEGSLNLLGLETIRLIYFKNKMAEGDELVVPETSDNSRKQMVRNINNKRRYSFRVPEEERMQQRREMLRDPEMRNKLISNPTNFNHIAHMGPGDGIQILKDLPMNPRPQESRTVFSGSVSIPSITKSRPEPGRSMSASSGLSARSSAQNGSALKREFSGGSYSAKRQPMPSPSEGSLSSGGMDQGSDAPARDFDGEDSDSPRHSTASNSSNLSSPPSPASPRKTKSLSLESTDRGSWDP
G protein-coupled receptor kinase 6 (Homo sapiens), sequence (P43250 whole entry, looked up): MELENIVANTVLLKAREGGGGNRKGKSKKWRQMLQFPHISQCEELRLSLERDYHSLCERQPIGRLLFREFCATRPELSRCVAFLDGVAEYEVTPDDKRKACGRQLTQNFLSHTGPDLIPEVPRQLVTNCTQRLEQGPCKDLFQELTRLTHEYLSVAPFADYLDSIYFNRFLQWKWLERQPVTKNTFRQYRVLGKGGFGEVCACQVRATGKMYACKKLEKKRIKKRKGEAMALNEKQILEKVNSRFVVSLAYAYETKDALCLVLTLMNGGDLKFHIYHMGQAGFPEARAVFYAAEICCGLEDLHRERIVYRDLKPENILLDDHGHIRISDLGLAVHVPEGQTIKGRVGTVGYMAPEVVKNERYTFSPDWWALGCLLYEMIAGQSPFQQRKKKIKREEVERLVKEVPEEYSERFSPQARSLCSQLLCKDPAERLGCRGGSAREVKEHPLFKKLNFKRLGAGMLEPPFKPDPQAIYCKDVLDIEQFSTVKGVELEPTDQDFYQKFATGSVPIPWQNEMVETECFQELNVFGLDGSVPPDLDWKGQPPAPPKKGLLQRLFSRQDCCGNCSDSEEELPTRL
Serine/threonine-protein kinase MRCK beta (Homo sapiens), sequence (Q9Y5S2 whole entry): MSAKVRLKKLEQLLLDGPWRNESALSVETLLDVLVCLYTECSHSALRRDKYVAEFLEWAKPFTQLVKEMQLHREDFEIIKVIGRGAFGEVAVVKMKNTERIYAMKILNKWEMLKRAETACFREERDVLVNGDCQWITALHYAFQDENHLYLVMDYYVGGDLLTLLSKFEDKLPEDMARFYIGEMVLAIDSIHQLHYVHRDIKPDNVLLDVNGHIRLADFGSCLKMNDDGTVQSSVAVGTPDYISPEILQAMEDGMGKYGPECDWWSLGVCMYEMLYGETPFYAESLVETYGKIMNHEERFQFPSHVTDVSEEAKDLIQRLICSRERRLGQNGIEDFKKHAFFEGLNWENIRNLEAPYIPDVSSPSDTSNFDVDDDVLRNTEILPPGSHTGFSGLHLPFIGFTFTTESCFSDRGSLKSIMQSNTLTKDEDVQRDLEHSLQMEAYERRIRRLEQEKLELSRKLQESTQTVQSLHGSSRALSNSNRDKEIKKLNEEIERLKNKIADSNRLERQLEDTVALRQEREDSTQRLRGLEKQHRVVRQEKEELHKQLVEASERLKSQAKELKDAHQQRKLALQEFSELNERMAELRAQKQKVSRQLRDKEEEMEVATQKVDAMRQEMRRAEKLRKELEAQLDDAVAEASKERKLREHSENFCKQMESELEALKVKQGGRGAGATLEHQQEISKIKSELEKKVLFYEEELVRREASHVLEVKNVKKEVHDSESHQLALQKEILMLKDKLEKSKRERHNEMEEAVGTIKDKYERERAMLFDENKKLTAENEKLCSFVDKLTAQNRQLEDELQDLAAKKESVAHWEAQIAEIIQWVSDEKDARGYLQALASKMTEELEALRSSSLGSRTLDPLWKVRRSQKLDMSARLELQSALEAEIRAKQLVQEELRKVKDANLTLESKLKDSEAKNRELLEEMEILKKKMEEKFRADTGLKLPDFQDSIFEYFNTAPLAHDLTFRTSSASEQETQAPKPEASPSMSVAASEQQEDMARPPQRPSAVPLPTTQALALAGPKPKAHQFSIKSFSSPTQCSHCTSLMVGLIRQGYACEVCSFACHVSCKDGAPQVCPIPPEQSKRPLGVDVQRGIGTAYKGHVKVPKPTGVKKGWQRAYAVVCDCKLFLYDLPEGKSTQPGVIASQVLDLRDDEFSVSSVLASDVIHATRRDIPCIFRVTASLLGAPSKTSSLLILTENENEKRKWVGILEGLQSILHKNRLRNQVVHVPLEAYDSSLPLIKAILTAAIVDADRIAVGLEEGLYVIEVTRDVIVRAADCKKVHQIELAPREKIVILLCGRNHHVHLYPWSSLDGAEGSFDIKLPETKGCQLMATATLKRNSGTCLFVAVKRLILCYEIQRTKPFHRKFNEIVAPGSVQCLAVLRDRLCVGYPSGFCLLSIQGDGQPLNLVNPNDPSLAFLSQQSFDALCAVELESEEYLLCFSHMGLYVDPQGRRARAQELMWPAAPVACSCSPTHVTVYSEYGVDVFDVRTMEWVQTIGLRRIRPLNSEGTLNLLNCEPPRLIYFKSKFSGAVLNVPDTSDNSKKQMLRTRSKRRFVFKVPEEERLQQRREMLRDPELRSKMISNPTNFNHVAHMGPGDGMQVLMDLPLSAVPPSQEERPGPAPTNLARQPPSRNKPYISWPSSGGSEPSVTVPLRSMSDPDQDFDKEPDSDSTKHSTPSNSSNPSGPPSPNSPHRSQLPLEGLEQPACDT
RAC-gamma serine/threonine-protein kinase (Homo sapiens), sequence (Q9Y243 whole entry): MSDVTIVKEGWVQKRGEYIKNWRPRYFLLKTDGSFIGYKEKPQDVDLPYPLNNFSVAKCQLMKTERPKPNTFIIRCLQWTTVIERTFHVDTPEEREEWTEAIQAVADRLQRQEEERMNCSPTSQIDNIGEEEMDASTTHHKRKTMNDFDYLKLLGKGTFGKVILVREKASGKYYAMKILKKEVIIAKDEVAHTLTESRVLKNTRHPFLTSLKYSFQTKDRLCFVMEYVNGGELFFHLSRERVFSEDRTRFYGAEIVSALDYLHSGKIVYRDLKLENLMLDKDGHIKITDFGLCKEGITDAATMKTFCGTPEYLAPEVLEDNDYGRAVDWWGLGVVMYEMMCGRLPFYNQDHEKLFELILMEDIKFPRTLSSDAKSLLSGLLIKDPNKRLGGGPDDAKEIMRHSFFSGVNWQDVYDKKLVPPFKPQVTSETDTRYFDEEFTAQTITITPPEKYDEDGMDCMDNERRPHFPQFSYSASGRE
RAC-alpha serine/threonine-protein kinase (Homo sapiens), sequence (P31749 whole entry): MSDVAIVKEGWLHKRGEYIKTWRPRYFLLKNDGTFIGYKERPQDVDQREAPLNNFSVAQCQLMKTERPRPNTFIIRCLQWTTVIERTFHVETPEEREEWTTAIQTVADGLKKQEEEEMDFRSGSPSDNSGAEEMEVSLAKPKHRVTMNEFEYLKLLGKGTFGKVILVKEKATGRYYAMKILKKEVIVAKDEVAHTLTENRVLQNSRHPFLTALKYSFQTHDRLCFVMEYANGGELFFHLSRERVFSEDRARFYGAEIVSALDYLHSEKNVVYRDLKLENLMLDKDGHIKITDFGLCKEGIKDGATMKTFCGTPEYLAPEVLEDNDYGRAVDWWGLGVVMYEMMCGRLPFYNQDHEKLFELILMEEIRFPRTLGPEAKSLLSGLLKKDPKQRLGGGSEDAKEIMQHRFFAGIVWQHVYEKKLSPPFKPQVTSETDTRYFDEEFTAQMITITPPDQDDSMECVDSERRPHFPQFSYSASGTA

Broadly, the inhibition is the change of the read-out against control, counted positive when it falls. Turning to `CN1CCC(C(=O)Nc2n[nH]c3nnc(-c4ccccc4)cc23)CC1`, the inhibition is 0.8% in [1]; 0.53% in assay [2]; 3.48% in assay [3]; 1.57% in assay [4]; 2.3% in assay [5]; 2.79% in assay [6]. In addition, the inhibition in assay [7] was 7.16%; in assay [8], 14.5%; in assay [9], 7.52%; in [10] it was 15.6%; in assay [11] it was 0.2%; in assay [12], 2.63%. Moreover, the inhibition in [13] was -0.23%; in assay [14], 0.78%; in assay [15] it was -1.68%; in assay [16], -1.22%; in assay [17] it was 2.89%; in assay [18], 4.31%. Further, the inhibition was 1.63% in [19] and 2.47% in assay [20].

For the compound `CN(C)c1cc2c(Nc3ccc4nc(Cc5ccccc5)[nH]c4c3)ncnc2cn1`, the inhibition in assay [1] is 1.02%; in assay [2] it was 0.52%; in assay [3], 2.3%; in [4] it was 2.71%; in assay [5], 1.37%; in assay [6], 3.27%. The inhibition in [7] is 2.98%; in assay [8] it was 6.85%; in [9], 20.5%; in assay [10] it was 22.6%; in [11], -0.16%; in assay [12], 1.32%. Also, the inhibition in [13] worked out at 0.33%; in [14], 0.93%; in [15], 4.14%; in assay [16], 4.53%; in assay [17], 1.93%; in assay [18], 2.96%. Further, the inhibition is 2.15% in assay [19] and 4.96% in assay [20].

In the case of `CC(=O)Nc1cccc(C#Cc2cncnc2Nc2ccc(OCc3cccc(F)c3)c(Cl)c2)n1`, the inhibition in assay [1] was -0.69%; in [2], 0.42%; in assay [3] it was -1.3%; in assay [4], -0.21%; in assay [5], -1.1%; in assay [6], -0.11%. Also, the inhibition stood at 0.73% in [7]; 6.19% in [8]; 1.16% in assay [9]; 11.2% in assay [10]; 2.04% in assay [11]; 4.47% in assay [12]. Further, the inhibition in [13] amounted to 0.72%; in assay [14], 3.16%; in assay [15], 8.63%; in [16], 10.1%; in assay [17], 2.79%; in [18], 4.81%. In addition, the results for the inhibition in assay [19] and in [20] were 0.05% and 0.93%, respectively.

`CCn1c(-c2nonc2N)nc2cncc(C(=O)N3CC[C@H](N)C3)c21`: the inhibition in assay [1] worked out at 3.33%; in assay [2], 19.5%; in [3], 3.72%; in assay [4], 13.3%; in assay [5], 5.44%; in assay [6], 32.9%. Moreover, the inhibition in assay [7] came to 6.84%; in assay [8], 8.03%; in assay [9], 3.41%; in assay [10] it was 10.7%; in [11], 14.5%; in assay [12], 68.7%. Further, the inhibition in assay [13] was determined as 23.1%; in [14], 67.2%; in assay [15] it was 67.9%; in assay [16], 81.4%; in assay [17], 44.5%; in assay [18], 74.3%. Besides, the values for the inhibition in assay [19] and in assay [20] were 32.9% and 80.3%, respectively.

On to `Cc1nnc(-c2ccc(C)c(-c3ccc(C(=O)Nc4cccc(C#N)c4)cc3)c2)o1`, for which the inhibition in assay [1] is 0.44%; in [2], 0.29%; in assay [3], 0.76%; in assay [4], 0.57%; in [5] it was 1.16%; in assay [6] it was 1.22%. Further, the inhibition in [7] was determined as 2.81%; in assay [8], 3.91%; in assay [9], 2.5%; in assay [10], 7.22%; in assay [11], 0.21%; in assay [12], 2.76%. The inhibition in assay [13] is -0.92%; in [14], -0.91%; in [15], 1.21%; in assay [16] it was 1.62%; in assay [17], 0.19%; in [18], 2.28%. The inhibition in [19] was determined as 1.45%; in assay [20], 1.91%.

Take `Cc1ccc(NC(=O)c2ccnc(N3CCCC3)c2)cc1-c1ccc(C(=O)NCC2CC2)cc1`: the inhibition was -2.27% in [1]; -3.57% in assay [2]; -1.45% in [3]; -1.55% in assay [4]; -3.88% in [5]; -2.23% in [6]. The inhibition in assay [7] was 2.49%; in assay [8], 0.85%; in assay [9], 5.08%; in [10], 10.4%; in [11] it was 1.01%; in [12], -0.76%. The inhibition in assay [13] amounted to 1.8%; in assay [14] it was 2.5%; in assay [15], 2.8%; in assay [16], 2.72%; in [17] it was 3.43%; in [18], 8.63%. For the same compound, the inhibition came to 1.53% in assay [19] and 2.76% in assay [20].

These data come from ChEMBL document CHEMBL1961873, “Compounds: GSK PKIS; Assays: Nanosyn kinase panel” (2012).
